This is a sample that favours compounds with a hit; in the whole collection about 3.7% have one here.
HepG2 tox-1 = counter-screen for TGF-b inhibitors: cytotoxicity in HepG2 cells | HepG2 CAGA-GFP viability, ATP luminescence, 18 h | Potency, µM (series often up to 46.1 µM), most hits filed as cytotoxic | 410,000 compounds, 0.76% hits | AID 588856
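CellTiter-Glo luminescence gave cytotoxicity after 18 hours at 37 degrees C. The cells were HepG2 CAGA-GFP in 1% FBS DMEM, stimulated with 500 pg/mL TGF-beta after compound addition. %Activity was normalised to no-cell wells (complete cell-killing) and DMSO (no toxicity), and curves were fitted and classified.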
ATXN viability = cell viability loss in ATXN counter-screen; S2 cells (HEK-293 line with an ATXN2-luciferase reporter) viability, CellTiter-Fluor protease fluorescence, 24 h; AID 651635; 400,000 compounds, 0.49% hits; Potency, µM (series often up to 56.7 µM), actives largely listed as cytotoxic; further: nearly all actives have a fitted effect of over 40% in size
ATXN2 expr inh = reduces ATXN2 reporter expression in HEK-293 cells. Potency, µM (titrated, usually from 57 µM), usual class: inhibitors. 360,000 compounds, 0.72% hits. HEK-293 ATXN2-luciferase reporter, luminescence, 24 h. AID 1745845; further: nearly all actives have a fitted effect of over 55% in size
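qHTS (up to 57 uM final) was run with 24 h compound exposure of reporter cells at 37 °C. Each well was multiplexed: SteadyGlo luminescence measured ATXN2-luciferase expression after a fluorogenic Gly-Phe-AFC viability readout (25 uM final).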
TGFb SMAD3 inh = blocks TGF-b signaling; HepG2 CAGA-GFP TGF-b/SMAD3 reporter, GFP fluorescence, 18 h; TGF-beta stimulated, 500 pg/mL final; Potency, µM (series often up to 46.1 µM), most hits filed as inhibitors; 410,000 compounds, 1.2% hits; AID 588855; further: nearly all actives have a fitted effect of over 65% in size
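HEPG2 CAGA-GFP cells (1000/well, DMEM with 1% FBS) were pre-incubated 2 h at 37 degrees C, given compound by pin tool, then stimulated with TGF-beta at 500 pg/mL final for 18 h before per-cell GFP fluorescence imaging.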
GLP-1R agonist = activates the human GLP-1 receptor; AID 624172; Potency, µM (top dose mostly 45.6 µM), usual class: activators; 380,000 compounds, 0.007% hits; HEK293 GLP-1R CRE-luciferase, luminescence, 4-6 h; cells express a hypersensitive GLP-1R form; P43220
Target sequence (P43220 whole entry, looked up): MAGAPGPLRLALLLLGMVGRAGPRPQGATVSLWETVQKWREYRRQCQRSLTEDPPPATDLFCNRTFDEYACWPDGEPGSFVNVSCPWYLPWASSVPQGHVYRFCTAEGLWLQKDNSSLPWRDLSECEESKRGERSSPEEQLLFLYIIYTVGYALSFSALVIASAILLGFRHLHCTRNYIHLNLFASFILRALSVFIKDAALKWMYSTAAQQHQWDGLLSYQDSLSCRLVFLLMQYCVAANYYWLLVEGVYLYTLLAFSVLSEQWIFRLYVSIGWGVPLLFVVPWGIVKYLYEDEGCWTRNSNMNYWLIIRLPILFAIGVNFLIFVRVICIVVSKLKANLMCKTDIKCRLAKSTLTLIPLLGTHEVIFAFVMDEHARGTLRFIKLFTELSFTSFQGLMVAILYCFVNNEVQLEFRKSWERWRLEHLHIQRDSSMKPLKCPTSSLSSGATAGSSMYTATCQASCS
GLP1R inv ag = GLP-1 receptor (human) inverse agonism. 410,000 compounds, 1.6% hits. AID 624417. HEK293 GLP-1R CRE-luciferase, luminescence, 24 h; GLP-1R form is constitutively active. Potency, µM (top dose mostly 38.3 µM), usual class: inhibitors. P43220; further: nearly all actives have a fitted effect of over 55% in size
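Inverse agonism was detected as reduced cAMP-driven luciferase luminescence after 24 h compound treatment. The cells were HEK293 clones expressing constitutively active human GLP-1R with the reporter. Reporter-only and GPR119 cell lines served as counterscreen controls.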
TGFb CAGA inh = confirmation of TGF-b signaling inhibitors in HepG2 reporter cells. shares compounds with TGFb SMAD3 inh. HepG2 CAGA-GFP TGF-b reporter, GFP fluorescence, 18 h; cells stimulated with TGF-beta, 500 pg/mL. Potency, µM (top dose mostly 46.1 µM), usual class: inhibitors. 1,600 compounds, 63% hits; further: nearly all actives have a fitted effect of over 65% in size
HepG2 tox-2 = HepG2 cytotoxicity, TGF-b inhibitor counterscreen | HepG2 CAGA-GFP viability, ATP luminescence, 18 h; cells stimulated with TGF-beta, 500 pg/mL | Potency, µM (titrated, usually from 46.1 µM), most hits filed as inhibitors | AID 720535 | shares compounds with TGFb SMAD3 inh | 1,600 compounds, 27% hits; further: nearly all actives have a fitted effect of over 70% in size
TGFb CCL64 inh = orthogonal confirmation of TGF-b inhibitors in CCL64 cells | shares compounds with TGFb SMAD3 inh | CCL64 CAGA-GFP reporter, TGF-b stimulated, GFP fluorescence, 18 h | Potency, µM (titrated, usually from 46.1 µM), most hits filed as inhibitors | 1,600 compounds, 41% hits; further: nearly all actives have a fitted effect of over 65% in size
TGFb COP inh = validation of TGF-b inhibitors in HepG2 COP promoter reporter; shares compounds with TGFb SMAD3 inh; HepG2 COP-GFP TGF-b reporter, GFP fluorescence, 18 h; cells stimulated by added recombinant TGF-beta; Potency, µM (doses to about 46.1 µM), hits mostly inhibitors; 1,600 compounds, 3% hits; AID 720537; further: nearly all actives have a fitted effect of over 70% in size
Of the large screens only hits and unclear results are named; the others gave an inactive call (follow-up assays come after a bar, where shown). The call rests on the fitted dose curve; in most records, active means well fitted curve in the direction sought with a large enough effect; inconclusive means small, poorly fitted or top-dose-only effect, or another doubt; inactive means no such curve, though single readings can be large; an effect the other way counts as inactive or inconclusive.

COC(=O)c1[nH]c2ccc(C)cc2c1NC(=O)CN1CCN(c2ccccc2)CC1	GLP1R inv ag 10µM
OC(COCC1COc2ccccc2O1)CN1CCc2ccccc2C1 (stereo not drawn)	GLP1R inv ag 10µM
C=CCNC(=O)c1onc(CSc2ccc(F)cc2)c1C(=O)NCCOC	TGFb SMAD3 inh inconclusive | TGFb CAGA inh inactive | HepG2 tox-2 inactive | TGFb CCL64 inh inactive | TGFb COP inh inactive
COc1ccc(N(CC(=O)Nc2cccc(Cl)c2C)S(=O)(=O)c2c(C)nn(C)c2C)cc1	TGFb SMAD3 inh inconclusive
Cn1nnnc1SC(C(=O)Nc1cccc(C(F)(F)F)c1)c1ccccc1 (stereo not drawn)	TGFb SMAD3 inh 11µM, GLP1R inv ag inconclusive | TGFb CAGA inh inconclusive | HepG2 tox-2 inactive | TGFb CCL64 inh inconclusive | TGFb COP inh inactive
COc1cc(NC(=O)N2CCc3nc(Nc4cc(Cl)cc(Cl)c4)ncc3C2)cc(OC)c1OC	ATXN2 expr inh inconclusive, TGFb SMAD3 inh 18µM, GLP1R inv ag 10µM | TGFb CAGA inh 21µM | HepG2 tox-2 inconclusive | TGFb CCL64 inh 7.3µM | TGFb COP inh inactive
CN(CCCC1CCCC1)C(=O)c1cc(COc2ccc(F)cc2F)on1	TGFb SMAD3 inh 10µM, GLP1R inv ag inconclusive | TGFb CAGA inh 21µM | HepG2 tox-2 inconclusive | TGFb CCL64 inh 26µM | TGFb COP inh inactive
COc1ccccc1NC(=O)Nc1nc(C(N)Cc2ccc(C(F)(F)F)cc2)cs1 (stereo not drawn)	HepG2 tox-1 20µM, TGFb SMAD3 inh inconclusive, GLP1R inv ag inconclusive (no result: ATXN viability)
COc1ccc(C(=O)c2coc3c2C(=O)C(=O)c2ccccc2-3)cc1	ATXN viability inconclusive, TGFb SMAD3 inh inconclusive
O=C(Oc1ccc(Cl)c2cccnc12)c1ccco1	TGFb SMAD3 inh 8.9µM, GLP1R inv ag inconclusive | TGFb CAGA inh inactive | HepG2 tox-2 inactive | TGFb CCL64 inh inactive | TGFb COP inh inactive
Cc1ccc(S(=O)(=O)/N=C2\C=C(NS(=O)(=O)c3ccccc3)C(=O)c3ccccc32)c(C)c1	none
Cc1ccc(CNC(=O)C(C)n2c(=O)cc(-c3ccccc3)c3c(C)nn(C)c32)cc1 (stereo not drawn)	ATXN viability inconclusive, GLP1R inv ag inconclusive (no result: GLP-1R agonist)
Cc1c(C(=O)N(C)c2cccc(C(F)(F)F)c2)sc2nc3n(c(=O)c12)CCCCC3	none (no result: ATXN viability, ATXN2 expr inh, GLP-1R agonist)
COc1ccccc1-n1cnc2cc(NCc3ccco3)ccc21	ATXN viability inconclusive, TGFb SMAD3 inh 8.9µM, GLP1R inv ag inconclusive | TGFb CAGA inh 13µM | HepG2 tox-2 inactive | TGFb CCL64 inh 21µM | TGFb COP inh inactive
O=S(=O)(Nc1cc(Cl)ccc1-n1cncn1)c1ccccc1Cl	none
